Out of some 53,000 compounds screened, about 900 (1.7%) showed an effect of 50% or more. Shown is part of a subset that was picked to be rich in strong results.
These compounds were tested on Mycobacterium tuberculosis (assay: Cornell - Phenotypic assay to identify agents that inhibit growth of Mycobacterium tuberculosis). Details: 10 mM as filed; unlikely as a test dose.
Format: functional
Parameters: scale not given: direction of the effect not stated beside the values

Structure (SMILES)	Percent Effect [%]
CC(C)(C)n1cc(NC(=O)C2CN(Cc3ccccc3)CCO2)cn1 (stereo not drawn)	19.34
CCN(Cc1cccs1)S(=O)(=O)N(C)C(C)C	30.52
O=C(CC1CC1)N1CCC2(CC1)CN(Cc1cccnc1)C(=O)CO2.O=C(O)C(F)(F)F	2.615
COC(=O)N1CC2=CC(C)(C)COc3ccc(OC)c(c32)C1	31.49
CCN(C(=O)c1cc(C)oc1C)C1CC1	4.626
CCC(CO)NCc1ccc(-c2ccc(F)c(Cl)c2)o1.Cl (stereo not drawn)	48.48
Cc1ccc(-c2cc(N)c(=O)n(CC(=O)NCC3CCCCC3)n2)s1	31.53
Cc1nn(C)c(C)c1C1CCCN1CCCC#N (stereo not drawn)	-3.092
Cl.c1csc(-c2noc(C3CCCNC3)n2)c1 (stereo not drawn)	9.745
CN[C@@H]1CCC[C@@H](Oc2ccccc2Oc2ccc(C)cc2)[C@@H]1O	74.11
Cc1ncc(S(=O)(=O)Nc2ccnn2C2CCCCC2)[nH]1	106.2
CN(C)CCNC(=O)CC1CCN(c2cccnn2)CC1	8.308
CCCc1nc(N2CCCCC2)c2c(n1)c(C)nn2CC	-11.73
CCNC(=O)[C@@H]1C[C@@H](NC(=O)Cc2cc(C)no2)CN1Cc1ccsc1	-13.59
CCOc1ncccc1CNCc1c(C(C)C)nn(C)c1N(C)C	-29.31
CS(=O)(=O)c1ccccc1-n1cc(NC(=O)CC(F)(F)F)cn1	18.55
CC(C)Nc1nc(N2CCCC2)nc2c1CN(C)CC2	33.38
O=C(c1cccc2[nH]ncc12)N1CCCC1c1noc(C2CC2)n1 (stereo not drawn)	0.6634
COc1cccc(C2CC(=O)Nc3nc(N4CCOCC4)sc32)c1OC (stereo not drawn)	84.05
CC(C)c1cc(CN(C)C(=O)CN2CCNC2=O)no1	-1.518
CC(=O)N1CCC(Cc2cnc(Nc3cc(C)on3)cn2)CC1	-2.54
CCCS(=O)(=O)N1CCCC(c2nc(-c3ccccc3)c[nH]2)C1 (stereo not drawn)	56.46

Structure (SMILES)	Percent Effect [%]
CCOc1ccccc1C(=O)NS(=O)(=O)c1ccc2c(c1)OCCCO2	27.03
CCCN(CCO)S(=O)(=O)c1ccc2[nH]c(=O)[nH]c2c1	11.31
Cc1cnn(CC(C)NCc2nc(-c3ccoc3)no2)c1 (stereo not drawn)	-18.82
CN(C)C(=O)CN1C(=O)CCC12CCN(Cc1ccc(F)cc1)CC2.O=C(O)C(F)(F)F	13.62
CCN(Cc1cccc(Cl)c1)Cc1ncc(C(C)(C)C)o1	0.2424
COCc1nc2cc(NCc3ccc(CO)o3)ccc2o1	97.16
COC(=O)Nc1cccc(C(=O)N(C)Cc2cccc(O)c2)c1	16.47
CC(C)(C)n1nnnc1CN(Cc1ccccc1)Cc1ccccc1Cl	7.141
Cc1nc(CN2CCc3nc(N4CCCC4)nc(NC(C)C)c3C2)cs1	75.47
NC(=O)C1CCN(C(=O)CCSCc2ccc(Cl)c(Cl)c2)CC1	42.57
CC(Cn1cccn1)NCc1csc(-c2ccsc2)n1 (stereo not drawn)	13.88
O=C(Nc1cnc(Oc2ccccc2)nc1)C1CC1	23.36
CC(=O)N1CCCC1c1nc(CN(C)C(=O)C(C)C)cc(N(C)C)n1 (stereo not drawn)	52.18
CCc1ccc(CN2C[C@@H](c3nc(C)no3)C[C@H]3OCC[C@H]32)o1.O=C(O)C(F)(F)F	28.15
N#Cc1ncn(CC(=O)Nc2cc(Cl)ccc2F)n1	104.7
Cc1noc(C)c1CNC(=O)N1CCCC(C)CC1 (stereo not drawn)	12.27
CS(=O)(=O)NCCCNC(=O)c1cnc(-c2ccsc2)s1	-10.19
CCCn1c(C)c(CC(=O)NCC(C)O)c2c1CC(C)(C)CC2=O (stereo not drawn)	21.56
CC(C)OCCC(=O)NCCc1csc(N2CCCC2)n1	-16.85
O=C(c1ncccn1)N1C[C@@H]2CC[C@H](Oc3cccc(F)c3)[C@@H]2C1	15.44
c1ccc(-c2nc(CCNCc3ccncc3)co2)cc1	-12.86
CC(NC(=O)N1CCN(c2cccs2)CC1)c1ccc(C#N)cc1 (stereo not drawn)	66.35

Structure (SMILES)	Percent Effect [%]
O=C(NCCN1CCOCC1)Nc1cnc2cc(Cl)ccc2c1O	-4.322
CNc1nc2c(s1)C(c1c(F)cccc1Cl)CC(=O)N2 (stereo not drawn)	108
O=C(CSC1CCCC1)N1CCN(c2ccc(-n3cncn3)nn2)CC1	-7.169
COc1cccc(C2CC(=O)Nc3nc(N4CCCCC4)sc32)c1OC (stereo not drawn)	70.71
Cc1cc(NC(=O)c2ccc(N3CCOCC3)cc2)[nH]n1	29.03
CCN1CCc2nc(N3CCOCC3)nc(NC(C)C)c2C1	16.58
Cc1cccc(CN2CCC3(CCN(Cc4ccccn4)C3)C2=O)c1.O=C(O)C(F)(F)F.O=C(O)C(F)(F)F (stereo not drawn)	1.967
Cc1c(Cl)cccc1S(=O)(=O)N1CCC2(CC1)OCCS2	53.55
Cc1ccc(-c2ccccc2CC2(C(=O)NC(C)C)CCCNC2)cc1 (stereo not drawn)	60.07
Cc1ncncc1C(=O)N1CCCC(Cc2nccs2)C1 (stereo not drawn)	-16.51
COc1cccc2cc(CNCc3ccnc(N4CCOCC4)c3)oc12	-7.276
Cc1ccoc1-c1nnc(CNCCn2cccn2)o1	-13.89
Cc1cc(NC(=O)N2CCOC(C(N)=O)C2)ccc1Br (stereo not drawn)	15.45
CCS(=O)(=O)N1CCCCC1c1nc(CC(C)C)no1 (stereo not drawn)	28.4
CC(C)C1SCC(=O)Nc2c1c(O)nn2C1CCCCC1 (stereo not drawn)	13.37
CCc1ccc(CN(C)c2cc(COC)nc3ccnn23)cc1	59.92
COc1ccc(N2CCN(C(=O)C3CN(C)C(=O)N3)CC2(C)C)cc1 (stereo not drawn)	2.102
NC(=O)C1CN(C(=O)Nc2ccccc2SC2CCCC2)CCO1 (stereo not drawn)	18.89
Cc1[nH]c2nc(CNc3ccccc3Cl)nn2c(=O)c1C	13.95
CCCOc1ccc(Cl)cc1C(=O)N1CCC(n2cncn2)CC1	-8.806
O=C(CN1CC(c2nc(-c3ccco3)no2)C1)NCc1ccc(F)cc1.O=C(O)C(=O)O	26.13
CC(C)c1cc(C(=O)N[C@@H]2CC[C@@H](Oc3ccccc3)[C@@H]2O)on1	75.51

Structure (SMILES)	Percent Effect [%]
COc1ccc2c(c1)OCC(Cc1ccc(N)nc1C)C2 (stereo not drawn)	38.23
COc1cncc(-n2nc(C)c(CC(C)=O)c2C)c1	14.09
CCOC(=O)Cn1c(=O)nc2n1C(=O)N(c1ccccc1)C2	-0.8928
COc1ccc(OC)c(C2CCN(Cc3nc(C)n4ccccc34)C2)c1 (stereo not drawn)	51.45
c1ccc(-c2cccc(N3CCC(NCCc4cscn4)CC3)c2)cc1	93.63
COc1ccccc1C(=O)N1CC(=O)N(CC(C)C)CC(O)C1 (stereo not drawn)	11.6
COc1cccc(CNCc2cccc(Cl)c2)c1O	2.888
c1cc2n(n1)CC(CNCc1ccc(OC3CCCC3)nc1)CN2 (stereo not drawn)	-62.66
COC(=O)C(NC(=O)C(C)C)c1cc(F)ccc1F (stereo not drawn)	35.55
Cc1noc(COCC(=O)Nc2ccc(Br)c(C)n2)n1	11.41
Cc1nnsc1C(=O)N1CCC(c2nc3ccccc3[nH]2)CC1	0.6445
Oc1ccc(N2CCN(Cc3cc4c(cc3Br)OCCO4)CC2)cc1	104.9
Cc1noc([C@H]2C[C@H]3OCC[C@H]3N(Cc3ccc(F)cc3)C2)n1.O=C(O)C(F)(F)F	52.79
COCCn1ccc2c(NC(=O)c3n[nH]c4c3CCCC4)cccc21	70.2
OC(CN1CCN(CC2CCCCC2)CC1)c1ccccc1 (stereo not drawn)	2.655
COc1ccc(C2CC(=O)Nc3nc(N4CCOCC4)sc32)cc1 (stereo not drawn)	22.64
CC(C)C(=O)NCCCNC(=O)Nc1cc(-c2ccccc2)ns1	30.68
Fc1cnc(N2CCC3(CC2)CC(OCc2cccnc2)CO3)nc1.O=C(O)C(F)(F)F.O=C(O)C(F)(F)F (stereo not drawn)	8.704
CN1CCCc2cc(-c3cncn3CCNC3CCS(=O)(=O)C3)ccc21.Cl (stereo not drawn)	6.115
CO[C@H]1C[C@@H]2CN(C(=O)c3ccc(C)s3)C[C@@H]2C1	41.56
CCS(=O)(=O)N1CCC2(CC1)CN(c1cccnc1)C(=O)CO2.O=C(O)C(F)(F)F	-1.862
Cc1occc1C(=O)Nc1ccnc(OC2CCOC2)c1 (stereo not drawn)	6.262

Structure (SMILES)	Percent Effect [%]
COCCN1CC2(CCN(Cc3ccco3)CC2)c2ccccc21	57.89
O=C1CCC(c2nc(C3CCN(C(=O)C4CC4)CC3)no2)N1 (stereo not drawn)	13.14
Cc1ccc(S(=O)(=O)NC(=O)c2c(C)noc2C(C)C)cc1C	26.09
Cc1nn(C)c(N(C)C)c1CNCc1ccnn1C	46.97
Cc1cc(N2CCCC2Cn2nc(C)cc2C)n2ncnc2n1 (stereo not drawn)	-13.82
CCc1noc(C(C)N2CCN(CC(=O)N3CCOCC3)CC2)n1 (stereo not drawn)	11.6
CCc1noc(CN(CCC2CCCCC2)CC(N)=O)n1	4.193
Cc1cc(-c2nccs2)nc(C2CCN(Cc3cccs3)CC2)n1	25.07
O[C@@H]1C[C@H]2CN(Cc3ccccc3)[C@H](Cc3ccccc3)CN2C1	7.945
CC(Nc1nc2c(cnn2C)c(=O)[nH]1)c1ccc(F)cc1 (stereo not drawn)	46.54
CCc1c(C)nc2cc(C3CCN(Cc4ccc(F)cc4)C3)nn2c1O (stereo not drawn)	-30.4
COc1cccc(CN2CCN(c3noc(C(C)C)n3)CC2)c1F	42.13
O=C(c1nnn(-c2ccc(C(F)(F)F)cc2)n1)N1CCC(O)CC1	42.24
COCC(C)NC(=O)NCCCc1cc(N)n(-c2ccccc2)n1 (stereo not drawn)	4.106
CCn1cncc1CNc1ccc(-c2nc(CC(C)C)no2)cn1	11.21
CCOC(=O)[C@H]1CNC[C@H]1C(=O)OCC.Cl	36.02
Cc1cc(NCc2ccco2)nc2[nH]nc(N)c12	73.02
Cc1cc(C(=O)N2CC[C@@H]3CN(C)S(=O)(=O)[C@@H]3CC2)no1	25.4
CC(C)c1nc(N2CCN3CCCC3C2)c2cnn(C)c2n1 (stereo not drawn)	62.47
O=C1COc2cc(C(=O)NS(=O)(=O)c3ccc(F)c(F)c3)ccc2N1	-19.76
